Screening results (PubChem)
gsp agonist – gsp mutant agonism; 0.13% of 340,000 active; gsp mutant cells, cAMP HTRF, 30 min; AID 624287; Potency, µM (titrated, usually from 76.9 µM), without a hit: at the highest dose activation (cAMP increase), usual class: activators; active = well fitted activation curve with a large enough effect; inconclusive = small, poorly fitted or top-dose-only effect, or another doubt; inactive = no such curve, though single readings can be large or run the other way; cell line not stated here;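 also: phosphodiesterase inhibitor Ro 20-1724 added with compounds to block cAMP breakdown; potency is read from the fitted curve at half-maximal effect; nearly all actives have a fitted effect of over 60% in size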
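Cells stably selected in G418 were plated at 2000/well, grown 16-24 hr, then given compounds in DMSO with the PDE inhibitor […] (300 uM solution added) for 30 min at 37C; cAMP was read by HTRF.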
RXFP1 ag – RXFP1 (human) receptor agonism; Q9HBX9; HEK293T-RXFP1 cAMP TR-FRET, 30 min; response scale: percent of porcine relaxin response, buffer zero; Potency, µM (top dose mostly 57.5 µM), for the others: top-dose activation, usual class: activators; 0.3% of 370,000 active; AID 2676; active = well fitted activation curve with a large enough effect; inconclusive = small, poorly fitted or top-dose-only effect; also: potency is read from the fitted curve at half-maximal effect; % is scaled to controls: 0 for no effect and ±100 for the full control effect; nearly all actives have a fitted effect of over 60% in size
Target sequence (Q9HBX9 whole entry, looked up): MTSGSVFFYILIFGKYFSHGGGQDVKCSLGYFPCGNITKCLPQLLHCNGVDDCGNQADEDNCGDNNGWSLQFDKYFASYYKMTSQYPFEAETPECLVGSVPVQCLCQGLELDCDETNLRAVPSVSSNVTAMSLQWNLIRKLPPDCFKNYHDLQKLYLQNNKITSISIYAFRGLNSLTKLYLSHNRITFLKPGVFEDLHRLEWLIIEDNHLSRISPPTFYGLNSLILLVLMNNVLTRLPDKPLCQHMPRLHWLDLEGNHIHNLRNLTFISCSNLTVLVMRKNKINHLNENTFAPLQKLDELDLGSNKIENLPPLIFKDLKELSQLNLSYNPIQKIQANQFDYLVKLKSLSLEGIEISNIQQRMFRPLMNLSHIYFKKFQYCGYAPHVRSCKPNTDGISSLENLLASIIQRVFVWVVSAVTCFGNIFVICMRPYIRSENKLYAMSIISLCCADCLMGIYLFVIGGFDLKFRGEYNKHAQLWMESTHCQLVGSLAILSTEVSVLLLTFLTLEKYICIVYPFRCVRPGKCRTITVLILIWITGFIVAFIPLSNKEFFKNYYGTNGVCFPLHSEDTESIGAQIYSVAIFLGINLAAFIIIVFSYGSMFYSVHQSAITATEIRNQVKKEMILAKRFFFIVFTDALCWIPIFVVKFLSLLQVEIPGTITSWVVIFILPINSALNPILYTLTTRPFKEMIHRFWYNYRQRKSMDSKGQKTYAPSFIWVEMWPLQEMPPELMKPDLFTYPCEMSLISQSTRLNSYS
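Agonist response is measured as cAMP accumulation in an RXFP1-transfected HEK293T line under PDE4 inhibition. Values are scaled between buffer-only and 29 nM porcine relaxin, and EC50s come from standard Hill equation fits.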
gsp antagonist – antagonizes gsp, the McCune-Albright syndrome mutation. gsp-mutant cells, cAMP HTRF, 30 min. Potency, µM (doses to about 76.9 µM), without a hit: at the top dose activity change, negative = inhibition, most hits filed as inhibitors. 0.4% of 340,000 active. AID 624288; calls by dose curve; cell line not stated here;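 also: intracellular cAMP measured with PDE inhibitor Ro 20-1724 present during compound exposure; potency is read from the fitted curve at half-maximal effect; % is scaled to controls: 0 for no effect and ±100 for the full control effect; nearly all actives have a fitted effect of over 65% in size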
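Cells, 2000/well, grown 16–24 h in DMEM 10% FBS with 0.5 mg/ml G418, then compounds plus […] (300 uM addition stock), 30 min at 37C. cAMP read by HTRF (cAMP-d2 and anti-cAMP antibody-K in lysis buffer) after 30 min RT.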
RXFP1 antagonist – antagonists of human relaxin receptor RXFP1; Q9HBX9; activity change, negative = inhibition, % at 57.5 µM; HEK293-RXFP1, relaxin-stimulated cAMP HTRF, 30 min; hits give low values; 0.59% of 350,000 active;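 active = activity change of -60% or lower, but not beyond a set lower limit; inconclusive = change between -60% and -40%, or beyond the set limit; inactive = change above -40%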; also: % is scaled to controls: 0 for no effect and ±100 for the full control effect
TSHR antagonist – human thyrotropin receptor antagonism; TSHR-expressing cells, TSH-stimulated cAMP HTRF, 2 h; hits give low values; activity change, negative = inhibition, % at 11.5 µM; 0.2% of 330,000 active;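 active = activity change below a set negative limit, meaning inhibition stronger than a set level, cut at about -70% in these data; inconclusive = activity change between two set negative limits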; also: % is scaled to controls: 0 for no effect and ±100 for the full control effect
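Read-out is FRET at 665 nm (cryptate excitation 337 nm) from a cryptate-tagged anti-cAMP antibody, competed by cell cAMP against cAMP-d2. Compounds are tested on freshly harvested TSHR cells challenged with 4nM TSH (EC80) for 2 hours at 37 deg C.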
pAkt inh – blocks phosphorylation of Akt. Neuro2A IGF-stimulated pAkt S473 HTRF, 20 min; hits give low values. activity change, % for hits at 50 µM. 0.32% of 360,000 active. AID 651550; in the data active = activity change below about -80%; inconclusive = mostly about -51% to -80%; also: % is scaled to controls: 0 for no effect and ±100 for the full control effect
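Neuro2A cells in DMEM with 0.5% FBS, overnight at 37 deg C, given compound at single 50 µM final, then IGF (6 nM final) for 20 min at 37 deg C. Lysed; phospho-Akt Ser473 by HTRF after 24 h, 665/615 ratio.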
* = called active by the depositor; [ ] = remark or other dose. In the library only some 1.3% were active in any assay of this set; here they are far more common.

`CCN(CC)S(=O)(=O)c1ccc(N2CCCC2)c(NS(=O)(=O)c2ccc(F)cc2)c1` gave gsp agonist 25µM*, RXFP1 ag -1%, gsp antagonist -4%, RXFP1 antagonist 20, TSHR antagonist 16 and pAkt inh inactive.
Screening COc1ccccc1-c1noc(CSc2nnc(Cc3ccccc3)n2-c2ccc(C)c(C)c2)n1 returned RXFP1 ag 1% and RXFP1 antagonist -65*.
Screening CCOC(=O)c1cccc(NC(=O)CSc2ncc3c(n2)-c2ccc(Cl)cc2N(Cc2ccccc2)S3(=O)=O)c1 returned RXFP1 ag 32µM*.
Cc1ccccc1S(=O)(=O)Nc1ncnc2ccccc12 was read as gsp agonist 0%[15.4 µM], RXFP1 ag 6%, gsp antagonist 4%, RXFP1 antagonist -7, TSHR antagonist 1 and pAkt inh inactive.
`CCCOc1ccc(C(=O)Nc2ccc(NC(=O)c3ccccc3)c(C)c2)cc1` gave RXFP1 ag 6% and RXFP1 antagonist -6.
`C[C@H]1CN([C@@H](C)CO)C(=O)CCCn2cc(nn2)CO[C@@H]1CN(C)S(=O)(=O)c1ccc(C#N)cc1` gave gsp agonist 7%, RXFP1 antagonist 11 and pAkt inh inactive.
COc1cc(/C=C(/C#N)c2ccc(F)cc2)ccc1OCc1ccc(C(=O)O)o1 was read as gsp agonist 6%, RXFP1 ag -1%, gsp antagonist 40µM*, RXFP1 antagonist 4, TSHR antagonist -17 and pAkt inh inactive.
For Fc1ccccc1-c1ccc(/C=N/Nc2nc3ccccc3[nH]2)o1 the results were gsp agonist -27%, RXFP1 ag 0%, gsp antagonist 40µM*, RXFP1 antagonist inconclusive, TSHR antagonist -1 and pAkt inh inactive.
`CC(=O)c1ccc(OCC(O)Cn2nnc3ccccc32)cc1` (stereo unspecified) gave gsp agonist -2%, RXFP1 ag 3%, gsp antagonist -23%, RXFP1 antagonist 3, TSHR antagonist -1 and pAkt inh inactive.
For Cc1ccc(C)c(NC(=O)c2ccc3c(O)c(S(=O)(=O)c4ccc(Cl)cc4)c(=O)[nH]c3c2)c1 the results were RXFP1 ag 1% and RXFP1 antagonist -2.
O=C(OCc1ccccc1C(F)(F)F)c1ccc(Br)c(S(=O)(=O)N2CCOCC2)c1 was read as gsp agonist 3%, gsp antagonist -1%, RXFP1 antagonist 4 and pAkt inh inactive.
For COc1ccc2c(C#CCCO)c(-c3ccc(S(C)(=O)=O)cc3)sc2c1 the results were gsp agonist inconclusive, gsp antagonist -5%, TSHR antagonist -3 and pAkt inh inactive.
`Cc1ncc(CO)c2c1Oc1nc(-c3ccccc3F)nc(SCC(=O)N(C)c3ccccc3)c1C2` gave gsp agonist -23%, RXFP1 ag 0%, gsp antagonist 40µM*, RXFP1 antagonist -91*, TSHR antagonist 0 and pAkt inh inactive.
Screening COc1ccc2sc(-c3ccc(S(C)(=O)=O)cc3)c(C#CCO)c2c1 returned gsp agonist -1%, gsp antagonist -22%, TSHR antagonist -78* and pAkt inh inactive.
For O=c1c2sccc2nc(SCc2cc(=O)n3cc(Br)ccc3n2)n1Cc1ccccn1 the results were gsp agonist 25%[15.4 µM], RXFP1 ag 25µM*, gsp antagonist 6%, RXFP1 antagonist 12, TSHR antagonist -2 and pAkt inh inactive.
`CC(C)N(C(=O)COC(=O)c1cccc(N(C)C)c1)c1ccccc1` gave gsp agonist -13%[15.4 µM], RXFP1 ag 1%, gsp antagonist -2%, RXFP1 antagonist 0, TSHR antagonist -4 and pAkt inh inactive.
CC12CCC(C(=O)NCCN3CCCCC3)(CC1=O)C2(C)C (stereo unspecified) was read as gsp agonist -15%, RXFP1 ag 1%, gsp antagonist 4%, RXFP1 antagonist -17, TSHR antagonist 29 and pAkt inh -114%*.
